Measurements reported in PubChem BioAssay (Tox21).
“And” between values parts separate entries of the source, which are not always exact repeats. Equal entries are not always repeated. Records with an inconclusive call do not appear. Where a call stands in place of a potency, no number is given. More than one record can exist for a structure, and the calls need not agree. The source made the active and inactive calls. Unless noted, the call rests on the fitted dose curve.

Key:
[1] = Nuclear factor erythroid 2-related factor 2/antioxidant responsive element (Nrf2/ARE) small molecule agonists: qHTS cell viability counter screen in human keratinocytes (AID 1919968; active means well fitted curve in the direction sought with a large enough effect in the repeat runs; an effect the other way counts as inactive or inconclusive; further: nearly all actives have a fitted effect of over 55% in size; further: potency means the concentration at half of the fitted maximal effect)
How it was run: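 Viability counter-screen: KeratinoSens reporter cells, DMSO-delivered compounds, 23 h at 37 C, CellTiter-Fluor fluorescence.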

[2] = Nuclear factor erythroid 2-related factor 2/antioxidant responsive element (Nrf2/ARE) small molecule agonists: luciferase reporter gene qHTS assay in human keratinocytes (AID 1919969); further: nearly all actives have a fitted effect of over 35% in size; further: potency means the concentration at half of the fitted maximal effect
[3] = molecular target: Gonadotropin-releasing hormone receptor (Homo sapiens) (UniProt P30968); assay: Human gonadotropin-releasing hormone receptor (GnRHR) small molecule agonists, calcium flux assay in GnRHR-HEK293 cells (AID 1920063); further: nearly all actives have a fitted effect of over 35% in size
How it was run: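 Tox21-format agonist screen using human GnRHR-expressing HEK293 cells and a fluorescent calcium dye; kinetic 3-min fluorescence reading after compound addition, 15-point concentration series run in triplicate.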

[4] = molecular target: KiSS-1 receptor (Homo sapiens) (UniProt Q969F8); assay: Human kisspeptin (KISS1R) small molecule agonists, calcium flux assay in KISS1R-HEK293 cells (AID 1920064; active means well fitted curve in the direction sought with a large enough effect in the repeat runs; an effect the other way counts as inactive or inconclusive)
How it was run: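 Intracellular calcium mobilization in KISS1R-HEK293 cells was recorded by fluorescence (Ex/Em 480/540) for 3 min following compound addition to cells pre-loaded 1 h with calcium dye.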

[5] = G protein-coupled receptor (GPCR) small molecule agonists, calcium flux assay: HEK293 wild type cell line counter screen (AID 1920065)
How it was run: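 In this agonist-mode screen, ATP is the positive control and DMSO the vehicle. Cells grow 18 h before a 1 h dye incubation at 37 C; signal is taken at Ex/Em 480/540 over 3 min.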

[6] = p53 small molecule agonists, cell-based qHTS assay with human liver microsomes: qHTS cell viability counter screen (AID 1963579); further: nearly all actives have a fitted effect of over 45% in size; further: potency means the concentration at half of the fitted maximal effect
How it was run: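 In this multiplexed counter screen, the reporter plates were subsequently treated with CellTiter-Glo so that cell viability, reflected by luminescence, could be recorded for p53RE-bla cells dosed 16 h with compounds under microsomal activation (HLM and NADPH).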

[7] = p53 small molecule agonists, cell-based qHTS assay with rat liver microsomes: qHTS cell viability counter screen (AID 1963580); further: nearly all actives have a fitted effect of over 45% in size; further: potency means the concentration at half of the fitted maximal effect
How it was run: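 p53RE-bla HCT-116 cells were exposed 16 h at 37 C to compounds with rat liver microsomes (0.5 mg/mL) and NADPH (0.5 mg/mL). Viability was measured in the same wells as ATP content by CellTiter-Glo luminescence.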

[8] = p53 small molecule agonists, cell-based qHTS assay: qHTS cell viability counter screen (AID 1963581); further: nearly all actives have a fitted effect of over 45% in size; further: potency means the concentration at half of the fitted maximal effect
How it was run: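 Compounds are pinned onto HCT-116 p53RE-bla cells and left 16 h at 37 C. Following the reporter FRET read, ATP is quantified by CellTiter-Glo luminescence after 30 min at room temperature.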

[9] = molecular target: 5-hydroxytryptamine receptor 2A (Homo sapiens) (UniProt P28223); assay: 5-hydroxytryptamine receptor 2A (HTR2A) small molecule antagonists, cell-based qHTS assay (AID 1963586); further: nearly all actives have a fitted effect of over 45% in size
How it was run: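 Antagonist-mode intracellular calcium assay: DOI (4 nM) added after 5 min compound pre-incubation at room temperature to dye-loaded HTR2A-CHO cells. Fluorescence followed for 3 min, sampled every second.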

[10] = molecular target: 5-hydroxytryptamine receptor 2A (Homo sapiens) (UniProt P28223); assay: 5-hydroxytryptamine receptor 2A (HTR2A) small molecule agonists, cell-based qHTS assay (AID 1963587); further: nearly all actives have a fitted effect of over 30% in size
How it was run: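 CHO cells stably expressing human HTR2A, plated 18 h, loaded with calcium dye 1 h at 37 C. Agonist mode: compounds added and intracellular calcium fluorescence recorded kinetically for 2 min at 1 sec intervals.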

[11] = molecular target: Muscarinic acetylcholine receptor M1 (Homo sapiens) (UniProt P11229); assay: Cholinergic receptor muscarinic 1 (CHRM1) small molecule agonists, cell-based qHTS assay (AID 1963589); further: nearly all actives have a fitted effect of over 35% in size
How it was run: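 Stable CHRM1-CHO cells (human receptor) were incubated 18 h, dye-loaded for 1 h at 37 C and exposed to test compounds for agonist activity, with calcium-dependent fluorescence followed kinetically.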

[12] = cAMP Responsive Elements (CRE) small molecule antagonists, cell-based qHTS assay (AID 1963591; active means well fitted inhibition curve with a large enough effect in the signal ratio in the repeat runs, not every such curve was filed as active; the % refers to the signal ratio)
How it was run: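 qHTS in CRE-bla HEK 293T cells: compound in DMSO, then 0.25 uM NKH477 (final), 3 h at 37 °C/5% CO2; beta-lactamase FRET read-out after 2 h substrate incubation.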

[13] = molecular target: D(2) dopamine receptor (Homo sapiens) (UniProt P14416); assay: Dopamine D2 receptor (DRD2) small molecule agonists, cell-based qHTS assay (AID 1963594); further: nearly all actives have a fitted effect of over 35% in size
How it was run: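 HEK293 cells stably expressing human DRD2, pre-treated with PDE inhibitor Ro20-1724 (0.1 mM final) and compound 10 min at room temperature, then stimulated with NKH477 (200nM […]) for 30 min. cAMP read by HTRF (665/620 nm).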

[14] = molecular target: D(2) dopamine receptor (Homo sapiens) (UniProt P14416); assay: Dopamine D2 receptor (DRD2) small molecule antagonists, cell-based qHTS assay (AID 1963595; active means well fitted inhibition curve with a large enough effect in the signal ratio in the repeat runs, with a control signal flat; the % refers to the signal ratio)
How it was run: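 Antagonism was scored as restored cAMP in HEK293-DRD2 cells. These cells were stimulated with 200 nM NKH477 and 12 nM quinpirole for 30 min at room temperature, in the presence of 0.1 mM Ro20-1724.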

[15] = cAMP Responsive Elements (CRE) small molecule agonists, cell-based qHTS assay (AID 1963590)
How it was run: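 FRET-based beta-lactamase readout (LiveBLAzer B/G, 2 h RT) quantified CRE activation in HEK 293T CRE-bla cells after 3 h treatment with DMSO-dissolved compounds.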

[16] = molecular target: Beta-2 adrenergic receptor (Homo sapiens) (UniProt P07550); assay: Adrenergic beta2 receptor (ADRB2) small molecule antagonists, cell-based qHTS assay (AID 1963592); further: series mostly up to about 92 µM; nearly all actives have a fitted effect of over 50% in size
How it was run: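 Cells (CHO, stable ADRB2 overexpression) incubated 18-20hr at 37C; compounds added from DMSO; agonist mix (1nM isoproterenol, 100uM IBMX, 25uM Ro-20-1724) added; 0.5hr RT; d2-cAMP and anti-cAMP-cryptate added; 1hr RT; 665/615 nm read.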

[17] = molecular target: Muscarinic acetylcholine receptor M1 (Homo sapiens) (UniProt P11229); assay: Cholinergic receptor muscarinic 1 (CHRM1) small molecule antagonists, cell-based qHTS assay (AID 1963588); further: nearly all actives have a fitted effect of over 40% in size
How it was run: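 CHRM1-CHO calcium-flux assay, antagonist mode. Cells were seeded 18 h, dye-loaded 1 h at 37 C and given compound for 5 min at RT, then acetylcholine was added at 50nM. FDSS fluorescence was read 3 min; 15 concentrations, three runs.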

[18] = molecular target: Beta-2 adrenergic receptor (Homo sapiens) (UniProt P07550); assay: Adrenergic beta2 receptor (ADRB2) small molecule agonists, cell-based qHTS assay (AID 1963593);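 further: CHO cells stably overexpressing human ADRB2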
How it was run: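 CHO cells stably over-expressing ADRB2 were plated overnight at 37C, then dosed with compounds plus a stimulation mix containing 100uM IBMX and 25uM Ro-20-1724 for 0.5hr at room temperature. cAMP was measured by HTRF competition, 1hr.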

Chain of KiSS-1 receptor (Homo sapiens) (Q969F8 whole entry, looked up): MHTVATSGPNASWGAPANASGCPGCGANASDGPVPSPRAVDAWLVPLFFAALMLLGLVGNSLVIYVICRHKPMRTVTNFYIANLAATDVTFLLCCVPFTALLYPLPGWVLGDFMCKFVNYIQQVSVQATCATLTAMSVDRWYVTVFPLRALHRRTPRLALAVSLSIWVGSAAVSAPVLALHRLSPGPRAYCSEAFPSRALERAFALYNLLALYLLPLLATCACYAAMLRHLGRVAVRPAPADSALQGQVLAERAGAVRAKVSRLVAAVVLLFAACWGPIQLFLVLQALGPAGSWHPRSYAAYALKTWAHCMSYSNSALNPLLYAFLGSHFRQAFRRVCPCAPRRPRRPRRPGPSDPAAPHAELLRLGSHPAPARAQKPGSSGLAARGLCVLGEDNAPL
Chain of 5-hydroxytryptamine receptor 2A (Homo sapiens) (P28223 whole entry, looked up): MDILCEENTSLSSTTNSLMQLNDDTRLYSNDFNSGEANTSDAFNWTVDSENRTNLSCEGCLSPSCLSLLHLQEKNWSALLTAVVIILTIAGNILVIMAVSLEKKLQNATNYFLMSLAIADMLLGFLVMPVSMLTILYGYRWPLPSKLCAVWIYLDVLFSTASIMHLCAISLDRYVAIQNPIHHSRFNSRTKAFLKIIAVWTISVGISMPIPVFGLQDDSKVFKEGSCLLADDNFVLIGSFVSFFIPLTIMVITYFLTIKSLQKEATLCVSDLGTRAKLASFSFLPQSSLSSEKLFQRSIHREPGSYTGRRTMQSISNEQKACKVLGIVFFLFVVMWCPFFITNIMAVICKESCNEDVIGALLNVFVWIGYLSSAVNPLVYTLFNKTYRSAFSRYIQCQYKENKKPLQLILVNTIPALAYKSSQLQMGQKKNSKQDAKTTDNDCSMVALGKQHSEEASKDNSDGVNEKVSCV
Chain of Muscarinic acetylcholine receptor M1 (Homo sapiens) (P11229 whole entry, looked up): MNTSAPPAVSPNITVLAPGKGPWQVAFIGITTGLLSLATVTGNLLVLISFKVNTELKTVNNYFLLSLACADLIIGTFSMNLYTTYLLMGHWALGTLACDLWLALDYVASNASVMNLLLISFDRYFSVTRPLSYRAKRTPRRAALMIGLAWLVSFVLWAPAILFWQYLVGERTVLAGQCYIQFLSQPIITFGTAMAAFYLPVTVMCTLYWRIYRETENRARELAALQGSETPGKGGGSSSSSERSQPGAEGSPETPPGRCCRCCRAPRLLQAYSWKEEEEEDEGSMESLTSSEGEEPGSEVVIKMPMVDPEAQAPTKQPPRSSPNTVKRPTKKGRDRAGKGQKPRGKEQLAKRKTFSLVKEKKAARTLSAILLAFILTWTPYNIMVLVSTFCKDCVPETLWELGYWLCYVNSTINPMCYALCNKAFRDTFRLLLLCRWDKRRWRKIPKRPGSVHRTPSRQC
Chain of Beta-2 adrenergic receptor (Homo sapiens) (P07550 whole entry, looked up): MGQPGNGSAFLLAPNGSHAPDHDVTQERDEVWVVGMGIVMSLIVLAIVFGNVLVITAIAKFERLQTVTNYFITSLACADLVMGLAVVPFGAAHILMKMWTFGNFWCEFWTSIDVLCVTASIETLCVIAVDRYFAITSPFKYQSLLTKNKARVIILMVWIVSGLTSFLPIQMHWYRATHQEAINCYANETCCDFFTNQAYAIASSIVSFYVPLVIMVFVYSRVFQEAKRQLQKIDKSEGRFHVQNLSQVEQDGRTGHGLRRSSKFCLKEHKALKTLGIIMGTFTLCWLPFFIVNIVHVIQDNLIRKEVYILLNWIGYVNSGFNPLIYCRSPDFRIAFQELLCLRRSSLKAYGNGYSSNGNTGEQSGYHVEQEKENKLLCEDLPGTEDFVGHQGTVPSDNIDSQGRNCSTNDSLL
Chain of Gonadotropin-releasing hormone receptor (Homo sapiens) (P30968 whole entry, looked up): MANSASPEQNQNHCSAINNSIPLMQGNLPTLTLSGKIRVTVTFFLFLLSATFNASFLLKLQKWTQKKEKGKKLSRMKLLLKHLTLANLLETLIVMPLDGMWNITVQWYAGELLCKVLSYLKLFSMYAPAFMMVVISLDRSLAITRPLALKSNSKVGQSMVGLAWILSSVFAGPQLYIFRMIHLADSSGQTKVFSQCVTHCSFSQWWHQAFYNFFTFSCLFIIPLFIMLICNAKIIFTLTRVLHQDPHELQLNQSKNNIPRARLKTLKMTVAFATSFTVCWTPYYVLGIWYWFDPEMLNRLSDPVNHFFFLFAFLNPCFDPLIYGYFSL
Chain of D(2) dopamine receptor (Homo sapiens) (P14416 whole entry, looked up): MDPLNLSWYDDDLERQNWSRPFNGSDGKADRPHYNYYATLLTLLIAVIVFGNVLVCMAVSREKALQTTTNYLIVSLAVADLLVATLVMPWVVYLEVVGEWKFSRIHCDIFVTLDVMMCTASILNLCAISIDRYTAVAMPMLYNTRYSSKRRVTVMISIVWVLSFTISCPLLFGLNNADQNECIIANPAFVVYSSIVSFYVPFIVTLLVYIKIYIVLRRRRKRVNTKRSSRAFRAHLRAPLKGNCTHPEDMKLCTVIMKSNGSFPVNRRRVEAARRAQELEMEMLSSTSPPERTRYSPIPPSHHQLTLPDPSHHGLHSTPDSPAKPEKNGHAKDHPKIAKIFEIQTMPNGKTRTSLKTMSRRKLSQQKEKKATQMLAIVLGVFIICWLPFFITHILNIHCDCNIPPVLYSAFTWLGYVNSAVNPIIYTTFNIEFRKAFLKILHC

Compound | Potency [1] | Potency [2] | Potency [3] | Potency [4] | Potency [5] | Potency [6] | Potency [7] | Potency [8] | Potency [9] | Potency [10] | Potency [11] | Potency [12] | Potency [13] | Potency [14] | Potency [15] | Potency [16] | Potency [17] | Potency [18]
CCCCC(CC)COP(=O)(O)OCC(CC)CCCC (stereo unspecified) | 54.6 µM (active) and 54.5 µM (active) | inactive | inactive | inactive | inactive | 36.4 µM (active) and 20.4 µM (active) | 28.9 µM (active) | 20.5 µM (active) and 25.7 µM (active) | inactive | inactive | inactive | inactive | inactive | inactive | – | – | – | –
CC(C)OC(=O)C(C)(C)Oc1ccc(C(=O)c2ccc(Cl)cc2)cc1 | inactive | 61.1 µM (active) and inactive | inactive | inactive | inactive | inactive | inactive | inactive | – | – | – | inactive | inactive | inactive | inactive | inactive | – | –
c1cc(C(c2ccc(OCC3CO3)cc2)C(c2ccc(OCC3CO3)cc2)c2ccc(OCC3CO3)cc2)ccc1OCC1CO1 (stereo unspecified) | inactive | 22.5 µM (active) and 21.7 µM (active) | inactive | inactive | inactive | inactive | inactive | inactive | inactive | inactive | inactive | – | inactive | – | – | inactive | inactive | inactive
CCC(=O)O[C@H]1[C@H](O[C@@H]2[C@@H](C)[C@H](O[C@H]3C[C@@](C)(OC)[C@@H](O)[C@H](C)O3)[C@@H](C)C(=O)O[C@H](CC)[C@@](C)(O)[C@H](O)[C@@H](C)C(=O)[C@H](C)C[C@@]2(C)O)O[C@H](C)C[C@@H]1N(C)C | inactive | inactive | inactive | inactive | inactive | inactive | inactive | inactive | – | – | – | inactive | inactive | inactive | inactive | inactive | – | inactive
